In all, about 39,000 compounds went through this assay and about 3,300 (8.5%) were called active. The sample as a whole holds a higher share of actives than the screen did.
test system: HepG2; assay: cytotoxicity call (relative viability < 0.9); conditions: 10 µM

| SMILES | cytotoxicity call |
| --- | --- |
| CCOC(=O)[C@H]1C/C=C/C[C@H](C(=O)OCC)C(=O)O[C@H]2[C@@H](OC)O[C@H](CO)[C@@H](OC(=O)Nc3ccccc3)[C@@H]2OC1=O | inactive |
| CS(=O)(=O)Nc1ccc2c(c1)[C@H]1C[C@@H](CC(=O)NCC3CC3)O[C@@H](CO)[C@H]1O2 | inactive |
| COC(=O)[C@@H](N)CS[C@H]1CCCCO1 | inactive |
| C[C@H]1CCCCO[C@@H](CN(C)C(=O)C2CCCCC2)[C@@H](C)CN([C@@H](C)CO)C(=O)c2cc(NC(=O)Nc3ccc(C(F)(F)F)cc3)ccc2O1 | active |
| CCCC(=O)Nc1ccc2c(c1)C(=O)N(C)C[C@@H](OC)[C@H](C)CN(Cc1cc(-c3ccccc3)on1)[C@H](C)CO2 | inactive |
| C[C@H]1CN([C@@H](C)CO)C(=O)c2cccc(NC(=O)Nc3ccc(C(F)(F)F)cc3)c2O[C@H]1CN(C)CC1CCCCC1 | active |
| COc1cccc(C(=O)Nc2ccc3c(c2)C(=O)N(C)[C@@H]2CC[C@@H](CC(=O)NCC4CC4)O[C@@H]2CO3)c1 | inactive |
| COc1ccc2c3c(n(c2c1)C)[C@@H](CO)N(CC1CCOCC1)C[C@]13CN(C1)C(=O)c1cccc(c1)F | inactive |
| C=CC(=O)Nc1ccccc1[C@@H](CCc1ccc(OC)c(OC)c1)OC(=O)[C@@H]1CCCCN1C(=O)C(=O)C(C)(C)CC | inactive |
| C[C@H]1CN([C@@H](C)CO)C(=O)c2cc(NC(=O)CCCN(C)C)ccc2O[C@H]1CN(C)S(=O)(=O)c1ccccc1 | inactive |
| C[C@H]1CCCCO[C@H](CN(C)C(=O)c2ccccc2)[C@@H](C)CN([C@@H](C)CO)C(=O)c2cc(NC(=O)Nc3ccc(C(F)(F)F)cc3)ccc2O1 | inactive |
| CCCNC(=O)N1C[C@]2(CCN(CC2)S(=O)(=O)c2cccc(c2)OC)c2c(n(c3cc(ccc23)OC)C)[C@H]1CO | inactive |
| Cc1noc(C)c1NC(=O)Nc1ccc2c(c1)C(=O)N([C@@H](C)CO)C[C@@H](C)[C@@H](CN(C)S(C)(=O)=O)O2 | inactive |
| C[C@H]1CN([C@@H](C)CO)C(=O)c2cc(NS(=O)(=O)c3ccc(F)cc3)ccc2O[C@@H]1CN(C)Cc1ccc(-c2ccccc2)cc1 | active |
| Cc1noc(C)c1S(=O)(=O)Nc1ccc2c(c1)C(=O)N([C@@H](C)CO)C[C@@H](C)[C@H](CN(C)C(=O)Nc1ccccc1)OCCCC[C@@H](C)O2 | inactive |
| C[C@H]1CN([C@@H](C)CO)C(=O)Cc2cc(NC(=O)Nc3ccccc3)ccc2O[C@@H]1CN(C)Cc1ccc(Oc2ccccc2)cc1 | active |
| O=C(CCCCCCC(=O)Nc1ccc([C@H]2C[C@H](c3ccccc3)O[C@H](c3ccc(Oc4ccccc4)cc3)O2)cc1)NO | inactive |
| CN1CCN(C(=O)C[C@H]2CC[C@H]3[C@@H](COC[C@@H](O)CN3C(=O)C3CC3)O2)CC1 | inactive |
| CC12C=CC(=O)C=C1CCC1C2C(O)CC2(C)C1CCC2(O)C(=O)COC(=O)CCC(=O)O (stereo unspecified) | inactive |
| C[C@H]1CCCCO[C@H](CN(C)C(=O)NC2CCCCC2)[C@@H](C)CN([C@@H](C)CO)C(=O)c2cc(NC(=O)c3ccccc3)ccc2O1 | inactive |
| CO[C@@H]1CN(C)C(=O)c2ccc(NC(=O)CC(F)(F)F)cc2OC[C@@H](C)N(C(=O)C2CCOCC2)C[C@@H]1C | inactive |

| SMILES | cytotoxicity call |
| --- | --- |
| COc1ccc(NC(=O)Nc2ccc3c(c2)C(=O)N([C@@H](C)CO)C[C@H](C)[C@H](CN(C)Cc2ccc(Cl)c(Cl)c2)O3)cc1 | active |
| C[C@@H]1CN([C@H](C)CO)C(=O)c2cc(NC(=O)c3ccncc3)ccc2O[C@H]1CN(C)Cc1ccc2c(c1)OCO2 | inactive |
| CN(C)C(=O)[C@@H]1[C@@H](CO)[C@@H]2Cn3c(ccc(C4=CCCC4)c3=O)[C@H]1N2S(=O)(=O)c1cn(C)cn1 | inactive |
| CCN(CC)C(=S)SSC(=S)N(CC)CC | active |
| C[C@H]1CN([C@@H](C)CO)C(=O)Cc2cc(NC(=O)Nc3ccc(C(F)(F)F)cc3)ccc2O[C@H]1CN(C)Cc1ccc(C(=O)O)cc1 | inactive |
| C[C@@H]1CCCCO[C@@H](CN(C)C(=O)NC2CCCCC2)[C@@H](C)CN([C@H](C)CO)C(=O)c2cc(NC(=O)c3ccccc3)ccc2O1 | inactive |
| C[C@@H]1CN([C@@H](C)CO)C(=O)c2cc(NC(=O)Cc3ccccc3)ccc2O[C@@H](C)CCCCO[C@@H]1CN(C)S(=O)(=O)c1cccs1 | inactive |
| C[C@H]1[C@H](NC(=O)/C(=N\OC(C)(C)C(=O)O)c2csc(N)n2)C(=O)N1S(=O)(=O)O | inactive |
| C[C@@H]1CCCCO[C@H](CN(C)Cc2ccc(C(=O)O)cc2)[C@@H](C)CN([C@@H](C)CO)C(=O)c2cc(NC(=O)Nc3cccc4ccccc34)ccc2O1 | inactive |
| C[C@@H]1CCCCO[C@H](CN(C)Cc2ccc3c(c2)OCO3)[C@@H](C)CN([C@H](C)CO)C(=O)c2cc(NS(=O)(=O)c3ccc(Cl)cc3)ccc2O1 | inactive |
| COc1ccc(C#Cc2ccc3c(c2)O[C@@H](CN(C)C(=O)c2ccccn2)[C@@H](C)CN([C@@H](C)CO)S3(=O)=O)cc1 | inactive |
| C[C@H](CO)N1C[C@H](C)[C@@H](CN(C)C(=O)Cc2ccccc2)OCCCC[C@H](C)Oc2ccc(NC(=O)Nc3ccc4c(c3)OCO4)cc2C1=O | inactive |
| CN(C)CCCNC(=O)C[C@@H]1C=C[C@H](NS(=O)(=O)c2ccccc2)[C@H](CO)O1 | inactive |
| CN1C(=O)c2cc(NS(=O)(=O)c3ccc(F)cc3)ccc2OC[C@H]2O[C@@H](CC(=O)Nc3cccc4ccccc34)CC[C@@H]21 | inactive |
| CSC(=N)NCCC[C@@H](N)C(=O)O | inactive |
| COc1ccc(CN(C)C[C@H]2Oc3ccc(NC(=O)Nc4cccc5ccccc45)cc3C(=O)N([C@H](C)CO)C[C@H]2C)cc1 | inactive |
| C[C@H]1CN([C@@H](C)CO)C(=O)c2cc(NC(=O)Cc3cn(C)c4ccccc34)ccc2O[C@@H]1CN(C)C(=O)Nc1ccc(C(F)(F)F)cc1 | active |
| COc1ccc(S(=O)(=O)N(C)C[C@H]2Oc3ccc(NS(=O)(=O)c4cccs4)cc3C(=O)N([C@H](C)CO)C[C@H]2C)cc1 | inactive |
| C[C@@H]1CN([C@@H](C)CO)C(=O)Cc2cc(NC(=O)Nc3ccc4c(c3)OCO4)ccc2O[C@H]1CN(C)Cc1ccc(C(F)(F)F)cc1 | inactive |
| Cc1ccc(S(=O)(=O)Nc2ccc3c(c2)C(=O)N([C@H](C)CO)C[C@@H](C)[C@H](CN(C)C(=O)Nc2cccc4ccccc24)O3)cc1 | active |
| C[C@H](CO)N1C[C@H](C)[C@@H](CN(C)S(=O)(=O)c2ccccc2)Oc2ccc(NS(=O)(=O)c3cn(C)cn3)cc2C1=O | inactive |

| SMILES | cytotoxicity call |
| --- | --- |
| C[C@@H]1CCCCO[C@H](CN(C)S(=O)(=O)c2ccc(Cl)cc2)[C@@H](C)CN([C@@H](C)CO)C(=O)c2cc(NS(=O)(=O)c3ccccc3)ccc2O1 | inactive |
| Cc1noc(C2CNC2)n1 | inactive |
| C[C@H](CO)N1C[C@H](C)[C@@H](CN(C)CC2CCCCC2)OCCCC[C@H](C)Oc2ccc(NC(=O)Nc3ccc(C(F)(F)F)cc3)cc2C1=O | active |
| C[C@H]1CN([C@@H](C)CO)C(=O)c2cc(C3=CCCC3)cnc2O[C@@H]1CN(C)S(=O)(=O)c1cn(C)cn1 | inactive |
| O=C(C[C@@H]1C[C@H]2c3cc(NS(=O)(=O)c4ccc(F)cc4)ccc3O[C@H]2[C@@H](CO)O1)NCc1ccc(Oc2ccccc2)cc1 | active |
| CC(C)NC(=O)Nc1ccc2c(c1)C(=O)N([C@@H](C)CO)C[C@H](C)[C@H](CN(C)Cc1ccc(C(F)(F)F)cc1)OCCCC[C@H](C)O2 | inactive |
| C[C@H]1CN([C@@H](C)CO)C(=O)c2cccc(NS(=O)(=O)c3ccc(Cl)cc3)c2O[C@H]1CN(C)Cc1ccc(C(=O)Nc2ccccc2N)cc1 | inactive |
| C[C@@H]1CN([C@H](C)CO)C(=O)c2cc(NC(=O)CCC(F)(F)F)ccc2O[C@@H]1CN(C)C(=O)Nc1ccc(C(F)(F)F)cc1 | inactive |
| CO/N=C1\CN(c2nc3c(cc2F)c(=O)c(C(=O)O)cn3C2CC2)C[C@@H]1CN | inactive |
| C[C@H]1CCCCO[C@H](CN(C)S(=O)(=O)c2ccc(Cl)cc2)[C@@H](C)CN([C@@H](C)CO)C(=O)c2cc(NC(=O)Nc3cccc4ccccc34)ccc2O1 | inactive |
| C[C@@H]1CN([C@@H](C)CO)C(=O)CCCn2nncc2CO[C@H]1CN(C)Cc1ccc(C(=O)Nc2ccccc2N)cc1 | inactive |
| NC(=O)c1cn([C@@H]2O[C@H](CO)[C@@H](O)[C@H]2O)c2ncnc(N)c2c1=O | inactive |
| C[C@H](CO)N1C[C@H](C)[C@H](CN(C)Cc2ccc(C(F)(F)F)cc2)Oc2ccc(NC(=O)NC3CCCCC3)cc2C1=O | inactive |
| C[C@H](CO)N1C[C@H](C)[C@@H](CN(C)C(=O)Cc2ccncc2)Oc2cc(C#CC3(O)CCCC3)ccc2S1(=O)=O | inactive |
| O=C(C[C@@H]1CC[C@H](NC(=O)Cc2ccccn2)[C@@H](CO)O1)NCCCN1CCOCC1 | inactive |
| C[C@@H]1CCCCO[C@H](CN(C)Cc2ccc(C(F)(F)F)cc2)[C@@H](C)CN([C@@H](C)CO)C(=O)c2cc(NC(=O)Nc3ccc(F)cc3)ccc2O1 | active |
| C[C@H]1CN([C@@H](C)CO)C(=O)c2cccc(NC(=O)Nc3ccc(C(F)(F)F)cc3)c2O[C@H]1CN(C)C(=O)Nc1cccc2ccccc12 | inactive |
| O=C1OCCC/C=C\[C@H]2O[C@@]34C=CCN(c5ccc6ccccc6c5)C(=O)[C@H]3N(CCCCCO)C(=O)[C@@H]4[C@@H]12 | inactive |
| C[C@@H]1CCCCO[C@@H](CN(C)Cc2ccc3c(c2)OCO3)[C@@H](C)CN([C@@H](C)CO)C(=O)c2cc(NC(=O)Nc3ccccc3)ccc2O1 | active |
